Experimental data as given in PubChem BioAssay (NCATS).
Results filed as inconclusive are left out. Where a call stands in place of a potency, no number is given. Active and inactive are the calls of the source. Calls follow the shape of the dose curve; as a rule, active = well fitted curve in the direction sought with a large enough effect; inconclusive = small, poorly fitted or top-dose-only effect, or another doubt; inactive = no such curve, though single readings can be large; an effect the other way counts as inactive or inconclusive.

What was measured:
[1] = Quantitative High-Throughput drug screen in 47 multiple myeloma cell lines against the NCATS MIPE library collection: KHM11_PLB cell viability assay (AID 1918962); also: nearly all actives have a fitted effect of over 35% in size; also: potency is read from the fitted curve at half-maximal effect
Method in brief: (§1)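 Inhibition of cell viability is measured here. Each line was plated at 500 cells per well, treated with MIPE 4.0 drugs, kept 48 hours at 37C, then assayed for ATP content by CellTiter-Glo luminescence.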

[2] = Quantitative High-Throughput drug screen in 47 multiple myeloma cell lines against the NCATS MIPE library collection: JJN3_DSMZ cell viability assay (AID 1918966; also: nearly all actives have a fitted effect of over 50% in size; also: potency is read from the fitted curve at half-maximal effect)
Method in brief: (§2)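 qHTS of the MIPE 4.0 collection: 500 myeloma cells/well, 48 h drug exposure at 37C in 5% CO2, then CellTiter-Glo for 5 min at room temperature before luminescence reading.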

[3] = Quantitative High-Throughput drug screen in 47 multiple myeloma cell lines against the NCATS MIPE library collection: H1112_PLB cell viability assay (AID 1918967; also: nearly all actives have a fitted effect of over 30% in size; also: potency is read from the fitted curve at half-maximal effect)
Method in brief: as §2

[4] = Quantitative High-Throughput drug screen in 47 multiple myeloma cell lines against the NCATS MIPE library collection: Karpas25_ECACC cell viability assay (AID 1918968; also: nearly all actives have a fitted effect of over 35% in size; also: potency is read from the fitted curve at half-maximal effect)
Method in brief: as §2

[5] = Quantitative High-Throughput drug screen in 47 multiple myeloma cell lines against the NCATS MIPE library collection: KMS27_JCRB cell viability assay (AID 1918970); also: nearly all actives have a fitted effect of over 30% in size; also: potency is read from the fitted curve at half-maximal effect
Method in brief: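 Viability inhibition screen, 48 h compound exposure, luminescent ATP read-out.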

[6] = Quantitative High-Throughput drug screen in 47 multiple myeloma cell lines against the NCATS MIPE library collection: KMS12BM_JCRB cell viability assay (AID 1918971); also: nearly all actives have a fitted effect of over 35% in size; also: potency is read from the fitted curve at half-maximal effect
Method in brief: (§3)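 Myeloma cells (500 per well) were exposed to MIPE 4.0 compounds by pin transfer and incubated 48 hours at 37C, 5% CO2. Viability was read as ATP by CellTiter-Glo luminescence, normalised to DMSO (100%) and media-only (0%) wells.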

[7] = Quantitative High-Throughput drug screen in 47 multiple myeloma cell lines against the NCATS MIPE library collection: KMS20_JCRB cell viability assay (AID 1918973); also: nearly all actives have a fitted effect of over 45% in size; also: potency is read from the fitted curve at half-maximal effect
Method in brief: as §2

[8] = Quantitative High-Throughput drug screen in 47 multiple myeloma cell lines against the NCATS MIPE library collection: LP1_DSMZ cell viability assay (AID 1918982); also: nearly all actives have a fitted effect of over 35% in size; also: potency is read from the fitted curve at half-maximal effect
Method in brief: (§4)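 Viability after 48 h drug exposure was measured as ATP-dependent luminescence. Cells, 500 per well, sat at 37 °C under 5% CO2; DMSO wells set 100%, media-only wells 0%.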

[9] = Quantitative High-Throughput drug screen in 47 multiple myeloma cell lines against the NCATS MIPE library collection: JIM3_ECACC cell viability assay (AID 1918963; also: nearly all actives have a fitted effect of over 35% in size)
Method in brief: as §1

[10] = Quantitative High-Throughput drug screen in 47 multiple myeloma cell lines against the NCATS MIPE library collection: JIM1_ECACC cell viability assay (AID 1918964; also: potency is read from the fitted curve at half-maximal effect)
Method in brief: as §2

[11] = Quantitative High-Throughput drug screen in 47 multiple myeloma cell lines against the NCATS MIPE library collection: INA6_PLB cell viability assay (AID 1918965; also: nearly all actives have a fitted effect of over 55% in size; also: potency is read from the fitted curve at half-maximal effect)
Method in brief: as §2

[12] = Quantitative High-Throughput drug screen in 47 multiple myeloma cell lines against the NCATS MIPE library collection: KMS12PE_JCRB cell viability assay (AID 1918972); also: nearly all actives have a fitted effect of over 30% in size; also: potency is read from the fitted curve at half-maximal effect; as to viability: series mostly up to about 46 µM
Method in brief: as §2

[13] = Quantitative High-Throughput drug screen in 47 multiple myeloma cell lines against the NCATS MIPE library collection: MMM1_PLB cell viability assay (AID 1918976)
Method in brief: as §4

[14] = Quantitative High-Throughput drug screen in 47 multiple myeloma cell lines against the NCATS MIPE library collection: MOLP8_DSMZ cell viability assay (AID 1918977); also: nearly all actives have a fitted effect of over 45% in size; also: potency is read from the fitted curve at half-maximal effect
Method in brief: as §4

[15] = Quantitative High-Throughput drug screen in 47 multiple myeloma cell lines against the NCATS MIPE library collection: MM1R_ATCC cell viability assay (AID 1918981); also: nearly all actives have a fitted effect of over 35% in size; also: potency is read from the fitted curve at half-maximal effect
Method in brief: as §4

[16] = Quantitative High-Throughput drug screen in 47 multiple myeloma cell lines against the NCATS MIPE library collection: NCIH929_DSMZ cell viability assay (AID 1918978); also: nearly all actives have a fitted effect of over 35% in size; also: potency is read from the fitted curve at half-maximal effect
Method in brief: as §4

[17] = Quantitative High-Throughput drug screen in 47 multiple myeloma cell lines against the NCATS MIPE library collection: OCIMY1_PLB cell viability assay (AID 1918979)
Method in brief: as §4

[18] = Quantitative High-Throughput drug screen in 47 multiple myeloma cell lines against the NCATS MIPE library collection: MM1S_ATCC cell viability assay (AID 1918980); also: nearly all actives have a fitted effect of over 45% in size; also: potency is read from the fitted curve at half-maximal effect
Method in brief: as §4

[19] = Quantitative High-Throughput drug screen in 47 multiple myeloma cell lines against the NCATS MIPE library collection: KMS26_JCRB cell viability assay (AID 1918975); also: nearly all actives have a fitted effect of over 45% in size; also: potency is read from the fitted curve at half-maximal effect
Method in brief: as §3

SMILES	Potency [1]	Potency [2]	Potency [3]	Potency [4]	Potency [5]	Potency [6]	Potency [7]	Potency [8]	Potency [9]	Potency [10]	Potency [11]	Potency [12]	Potency [13]	Potency [14]	Potency [15]	Potency [16]	Potency [17]	Potency [18]	Potency [19]
CO[C@H]1C[C@@H]2CC[C@@H](C)[C@@](O)(O2)C(=O)C(=O)N2CCCC[C@@H]2C(=O)O[C@H]([C@H](C)C[C@@H]2CC[C@H](OCCO)[C@H](OC)C2)CC(=O)[C@H](C)C=C(C)[C@@H](O)[C@@H](OC)C(=O)[C@H](C)C[C@H](C)C=CC=CC=C1C	inactive	6.62 µM (active)	inactive	1.05 µM (active)	4.18 µM (active)	4.18 µM (active)	3.72 µM (active)	inactive											
O=C(N[C@@H](c1ccccc1)[C@@H]1CCCCN1)c1cccc(C(F)(F)F)c1Cl		inactive	14.8 µM (active)	inactive		7.43 µM (active)			inactive	inactive	inactive	23.5 µM (active)							
O=C1NC(=O)C(=Cc2ccc(-c3ccc(F)cc3)o2)S1	inactive				inactive						inactive	4.18 µM (active)	11.8 µM (active)	inactive	2.09 µM (active)				
O=C(CCN1CCN(C(=O)OCc2cc(Cl)cc(Cl)c2)CC1)c1ccc2[nH]c(=O)oc2c1	2.64 µM (active)		inactive			inactive			inactive			inactive		inactive	18.7 µM (active)	inactive	inactive	13.2 µM (active)	
COC[C@@H](c1ccc(C(F)(F)F)cc1)N1CCN(C2(C)CCN(C(=O)c3c(C)ncnc3C)CC2)C[C@H]1C	inactive		13.2 µM (active)	8.33 µM (active)	inactive	inactive		inactive			26.4 µM (active)			inactive	inactive	9.35 µM (active)	inactive		inactive
COc1ccc(-c2coc3cc(O)ccc3c2=O)cc1		inactive	inactive	inactive	inactive			inactive	inactive	inactive	inactive	inactive		0.0059 µM (active)	inactive	inactive	inactive	inactive	
C=C1C(=O)OC2C=C(C)CCC=C(C)CCC12 (configuration not stated)	inactive	16.6 µM (active)	20.9 µM (active)	20.9 µM (active)		20.9 µM (active)				14.8 µM (active)	16.6 µM (active)	20.9 µM (active)	11.8 µM (active)	16.6 µM (active)	23.5 µM (active)	20.9 µM (active)		23.5 µM (active)	
O=C(O)[C@H]1O[C@H](Oc2cc3oc(-c4ccccc4)cc(=O)c3c(O)c2O)[C@H](O)[C@@H](O)[C@H]1O	20.9 µM (active)	13.2 µM (active)	inactive	inactive		16.6 µM (active)					inactive	inactive			23.5 µM (active)	inactive			
OC[C@H]1O[C@@H](n2cnc3c2NC=NC[C@@H]3O)C[C@H]1O	inactive	23.5 µM (active)	18.7 µM (active)		13.2 µM (active)			inactive		inactive	inactive	inactive	20.9 µM (active)	inactive	inactive	26.4 µM (active)	inactive		
COc1cc(O)c2c(c1)C(=O)c1cc(C)cc(O)c1C2=O	inactive		inactive	inactive	inactive	inactive	inactive	inactive	inactive			inactive				inactive	inactive		inactive
C[C@]12CCC3c4ccc(O)cc4CCC3C1CCC2=O (some centres not stated)	inactive		inactive		inactive	20.9 µM (active)		18.7 µM (active)	inactive			inactive		20.9 µM (active)	inactive	inactive	inactive		3.32 µM (active)
C[C@H]1[C@H](NC(=O)C(=NOC(C)(C)C(=O)O)c2csc(N)n2)C(=O)N1S(=O)(=O)O	inactive		inactive		inactive	1.48 µM (active)	16.6 µM (active)	inactive	inactive			inactive		inactive	inactive	inactive	inactive	14.8 µM (active)	inactive
CC1(C)O[C@H]2C[C@@H]3[C@H]4CCC5=CC(=O)C=C[C@]5(C)[C@@]4(F)[C@@H](O)C[C@]3(C)[C@]2(C(=O)CO)O1		inactive						0.0132 µM (active)	inactive	inactive	inactive	inactive				26.4 µM (active)	inactive	0.0132 µM (active)	
CC(C)(C)OC(=O)N[C@H]1CCCCCC=C[C@@H]2C[C@@]2(C(=O)NS(=O)(=O)C2CC2)NC(=O)[C@@H]2C[C@@H](OC(=O)N3Cc4cccc(F)c4C3)CN2C1=O	inactive		inactive			inactive	inactive		inactive			13.2 µM (active)		inactive	inactive	inactive	inactive	inactive	
Nc1ncnc2c1nc(Cl)n2[C@@H]1O[C@H](CO)[C@@H](O)[C@@H]1O	6.62 µM (active)	16.6 µM (active)	18.7 µM (active)	7.43 µM (active)	20.9 µM (active)	23.5 µM (active)	4.69 µM (active)	20.9 µM (active)		16.6 µM (active)	2.09 µM (active)	14.8 µM (active)		7.43 µM (active)	0.935 µM (active)	8.33 µM (active)			20.9 µM (active)
